Counter-ions that a name gives are not always drawn. In all, about 1,500 compounds were measured (“Excess HSA synergy score (sum over dose matrix of excess over highest single agent)”: median about 43, lowest 2% from about -900 on). The entries come from a sample that favours the lowest values as a whole.
Test system: PEO-1
Test: Excess HSA synergy score (sum over dose matrix of excess over highest single agent) (score (summed % response)); higher = less synergy / more antagonism (negative = synergy)
Conditions: 72 h, read-out: viability/apoptosis luminescence (CellTiter-Glo or Caspase3-Glo / not stated per table)
[1] = matrix design: 6x6, 5-fold dilutions (primary screen)
[2] = matrix design: 10x10, 9-step dilutions (confirmatory)

CN(C)c1ccc(C(=C2C=CC(=[N+](C)C)C=C2)c2ccc(N(C)C)cc2)cc1 [Methylrosaniline chloride] + CC[C@H](NC(=O)[C@H](C)NC)C(=O)N1C[C@@H](O)C[C@H]1Cc1c(-c2[nH]c3cc(F)ccc3c2C[C@@H]2C[C@H](O)CN2C(=O)[C@H](CC)NC(=O)[C@H](C)NC)[nH]c2cc(F)ccc12 [Birinapant]
Excess HSA synergy score [1]: -147

CN(C)C(=O)c1ccc(S(=O)(=O)c2ccc(NC(=O)[C@@](C)(O)C(F)(F)F)c(Cl)c2)cc1 + CC[C@H](NC(=O)[C@H](C)NC)C(=O)N1C[C@@H](O)C[C@H]1Cc1c(-c2[nH]c3cc(F)ccc3c2C[C@@H]2C[C@H](O)CN2C(=O)[C@H](CC)NC(=O)[C@H](C)NC)[nH]c2cc(F)ccc12 [Birinapant]
Excess HSA synergy score [1]: 50.1

NC1(c2ccc(-c3nc4ccn5c(=O)[nH]nc5c4cc3-c3ccccc3)cc2)CCC1 + CC[C@H](NC(=O)[C@H](C)NC)C(=O)N1C[C@@H](O)C[C@H]1Cc1c(-c2[nH]c3cc(F)ccc3c2C[C@@H]2C[C@H](O)CN2C(=O)[C@H](CC)NC(=O)[C@H](C)NC)[nH]c2cc(F)ccc12 [Birinapant]
Excess HSA synergy score [1]: 208

CN1CCc2c(c3ccccc3n2Cc2ccc(C(=O)NO)cc2)C1 [Tubastatin A] + CC[C@H](NC(=O)[C@H](C)NC)C(=O)N1C[C@@H](O)C[C@H]1Cc1c(-c2[nH]c3cc(F)ccc3c2C[C@@H]2C[C@H](O)CN2C(=O)[C@H](CC)NC(=O)[C@H](C)NC)[nH]c2cc(F)ccc12 [Birinapant]
Excess HSA synergy score [1]: -71.8

COc1ccc(C(=O)CC2(O)C(=O)Nc3c(Cl)ccc(Cl)c32)cc1 (stereo not drawn) + CC[C@H](NC(=O)[C@H](C)NC)C(=O)N1C[C@@H](O)C[C@H]1Cc1c(-c2[nH]c3cc(F)ccc3c2C[C@@H]2C[C@H](O)CN2C(=O)[C@H](CC)NC(=O)[C@H](C)NC)[nH]c2cc(F)ccc12 [Birinapant]
Excess HSA synergy score [1]: 27

CC(C)(C)[C@H](NC(=O)c1ccc(N)c(Cl)c1)C(=O)N1CCC[C@H]1C(=O)N[C@H](C#N)CC(=O)O + CC[C@H](NC(=O)[C@H](C)NC)C(=O)N1C[C@@H](O)C[C@H]1Cc1c(-c2[nH]c3cc(F)ccc3c2C[C@@H]2C[C@H](O)CN2C(=O)[C@H](CC)NC(=O)[C@H](C)NC)[nH]c2cc(F)ccc12 [Birinapant]
Excess HSA synergy score [1]: 307

Cn1cc(CNCC2CCN(c3ncc(C(=O)NO)cn3)CC2)c2ccccc21 [Quisinostat] + CC[C@H](NC(=O)[C@H](C)NC)C(=O)N1C[C@@H](O)C[C@H]1Cc1c(-c2[nH]c3cc(F)ccc3c2C[C@@H]2C[C@H](O)CN2C(=O)[C@H](CC)NC(=O)[C@H](C)NC)[nH]c2cc(F)ccc12 [Birinapant]
Excess HSA synergy score [1]: -161
Excess HSA synergy score [2]: -1370

C[C@@]12C[C@@]3(O)O[C@@H](O1)[C@]1(COC(=O)c4ccccc4)[C@H]3C[C@@]12O[C@@H]1O[C@H](CO)[C@@H](O)[C@H](O)[C@H]1O [Paeoniflorin] + CC[C@H](NC(=O)[C@H](C)NC)C(=O)N1C[C@@H](O)C[C@H]1Cc1c(-c2[nH]c3cc(F)ccc3c2C[C@@H]2C[C@H](O)CN2C(=O)[C@H](CC)NC(=O)[C@H](C)NC)[nH]c2cc(F)ccc12 [Birinapant]
Excess HSA synergy score [1]: 211

Cn1cc(C[C@@H](N)C(=O)O)c2ccccc21 [Indoximod] + CC[C@H](NC(=O)[C@H](C)NC)C(=O)N1C[C@@H](O)C[C@H]1Cc1c(-c2[nH]c3cc(F)ccc3c2C[C@@H]2C[C@H](O)CN2C(=O)[C@H](CC)NC(=O)[C@H](C)NC)[nH]c2cc(F)ccc12 [Birinapant]
Excess HSA synergy score [1]: 168

Nc1cccc(-c2cc3c(Oc4cccc(O)c4)ncnc3[nH]2)c1 + CC[C@H](NC(=O)[C@H](C)NC)C(=O)N1C[C@@H](O)C[C@H]1Cc1c(-c2[nH]c3cc(F)ccc3c2C[C@@H]2C[C@H](O)CN2C(=O)[C@H](CC)NC(=O)[C@H](C)NC)[nH]c2cc(F)ccc12 [Birinapant]
Excess HSA synergy score [1]: 63.5

N#CC(c1ccnc(OCc2ccc(CN3CCOCC3)cc2)n1)c1nc2ccccc2s1 (stereo not drawn) + CC[C@H](NC(=O)[C@H](C)NC)C(=O)N1C[C@@H](O)C[C@H]1Cc1c(-c2[nH]c3cc(F)ccc3c2C[C@@H]2C[C@H](O)CN2C(=O)[C@H](CC)NC(=O)[C@H](C)NC)[nH]c2cc(F)ccc12 [Birinapant]
Excess HSA synergy score [1]: 104

COc1ccc(-c2cc3nccn3c(Nc3ncccc3C(N)=O)n2)cc1OC + CC[C@H](NC(=O)[C@H](C)NC)C(=O)N1C[C@@H](O)C[C@H]1Cc1c(-c2[nH]c3cc(F)ccc3c2C[C@@H]2C[C@H](O)CN2C(=O)[C@H](CC)NC(=O)[C@H](C)NC)[nH]c2cc(F)ccc12 [Birinapant]
Excess HSA synergy score [1]: 38

N#CCNC(=O)c1ccc(-c2ccnc(Nc3ccc(N4CCOCC4)cc3)n2)cc1 [Momelotinib] + CC[C@H](NC(=O)[C@H](C)NC)C(=O)N1C[C@@H](O)C[C@H]1Cc1c(-c2[nH]c3cc(F)ccc3c2C[C@@H]2C[C@H](O)CN2C(=O)[C@H](CC)NC(=O)[C@H](C)NC)[nH]c2cc(F)ccc12 [Birinapant]
Excess HSA synergy score [1]: -152

Cc1nc(N)sc1-c1ccnc(Nc2ccc(N3CCOCC3)cc2)n1 + CC[C@H](NC(=O)[C@H](C)NC)C(=O)N1C[C@@H](O)C[C@H]1Cc1c(-c2[nH]c3cc(F)ccc3c2C[C@@H]2C[C@H](O)CN2C(=O)[C@H](CC)NC(=O)[C@H](C)NC)[nH]c2cc(F)ccc12 [Birinapant]
Excess HSA synergy score [1]: 9.08

NC(=O)c1ccc(N(C(N)=O)c2c(F)cccc2F)nc1-c1ccc(F)cc1F + CC[C@H](NC(=O)[C@H](C)NC)C(=O)N1C[C@@H](O)C[C@H]1Cc1c(-c2[nH]c3cc(F)ccc3c2C[C@@H]2C[C@H](O)CN2C(=O)[C@H](CC)NC(=O)[C@H](C)NC)[nH]c2cc(F)ccc12 [Birinapant]
Excess HSA synergy score [1]: 69.1

COc1cc([C@@H]2c3cc4c(cc3[C@@H](O[C@@H]3O[C@@H]5CO[C@@H](c6cccs6)O[C@H]5[C@H](O)[C@H]3O)[C@H]3COC(=O)[C@H]23)OCO4)cc(OC)c1O [Teniposide] + CC[C@H](NC(=O)[C@H](C)NC)C(=O)N1C[C@@H](O)C[C@H]1Cc1c(-c2[nH]c3cc(F)ccc3c2C[C@@H]2C[C@H](O)CN2C(=O)[C@H](CC)NC(=O)[C@H](C)NC)[nH]c2cc(F)ccc12 [Birinapant]
Excess HSA synergy score [1]: -151
Excess HSA synergy score [2]: -1360

Cc1[nH]c(/C=C2\C(=O)Nc3ccccc32)c(C)c1CCC(=O)O [Orantinib] + CC[C@H](NC(=O)[C@H](C)NC)C(=O)N1C[C@@H](O)C[C@H]1Cc1c(-c2[nH]c3cc(F)ccc3c2C[C@@H]2C[C@H](O)CN2C(=O)[C@H](CC)NC(=O)[C@H](C)NC)[nH]c2cc(F)ccc12 [Birinapant]
Excess HSA synergy score [1]: 23.6

COC(=O)N[C@H](C(=O)N[C@@H](Cc1ccccc1)[C@@H](O)CN(Cc1ccc(-c2ccccn2)cc1)NC(=O)[C@@H](NC(=O)OC)C(C)(C)C)C(C)(C)C [Atazanavir sulfate] + CC[C@H](NC(=O)[C@H](C)NC)C(=O)N1C[C@@H](O)C[C@H]1Cc1c(-c2[nH]c3cc(F)ccc3c2C[C@@H]2C[C@H](O)CN2C(=O)[C@H](CC)NC(=O)[C@H](C)NC)[nH]c2cc(F)ccc12 [Birinapant]
Excess HSA synergy score [1]: 154

COc1ccc(C2=N[C@@H](c3ccc(Cl)cc3)[C@@H](c3ccc(Cl)cc3)N2C(=O)N2CCNC(=O)C2)c(OC(C)C)c1 [Nutlin-3] + CC[C@H](NC(=O)[C@H](C)NC)C(=O)N1C[C@@H](O)C[C@H]1Cc1c(-c2[nH]c3cc(F)ccc3c2C[C@@H]2C[C@H](O)CN2C(=O)[C@H](CC)NC(=O)[C@H](C)NC)[nH]c2cc(F)ccc12 [Birinapant]
Excess HSA synergy score [1]: 264

NC(=O)c1cnc(-c2ccc(C3(N)CCC3)cc2)c(-c2ccccc2)c1 + CC[C@H](NC(=O)[C@H](C)NC)C(=O)N1C[C@@H](O)C[C@H]1Cc1c(-c2[nH]c3cc(F)ccc3c2C[C@@H]2C[C@H](O)CN2C(=O)[C@H](CC)NC(=O)[C@H](C)NC)[nH]c2cc(F)ccc12 [Birinapant]
Excess HSA synergy score [1]: 61.1

COc1ccc(C(C)=O)c(O)c1 [Paeonol] + CC[C@H](NC(=O)[C@H](C)NC)C(=O)N1C[C@@H](O)C[C@H]1Cc1c(-c2[nH]c3cc(F)ccc3c2C[C@@H]2C[C@H](O)CN2C(=O)[C@H](CC)NC(=O)[C@H](C)NC)[nH]c2cc(F)ccc12 [Birinapant]
Excess HSA synergy score [1]: 176

COc1cc([C@@H]2c3cc4c(cc3[C@@H](O[C@@H]3O[C@@H]5CO[C@@H](C)O[C@H]5[C@H](O)[C@H]3O)[C@H]3COC(=O)[C@H]23)OCO4)cc(OC)c1O [Etoposide] + CC[C@H](NC(=O)[C@H](C)NC)C(=O)N1C[C@@H](O)C[C@H]1Cc1c(-c2[nH]c3cc(F)ccc3c2C[C@@H]2C[C@H](O)CN2C(=O)[C@H](CC)NC(=O)[C@H](C)NC)[nH]c2cc(F)ccc12 [Birinapant]
Excess HSA synergy score [1]: -89.6

CCS(=O)(=O)N1CC(CC#N)(n2cc(-c3ncnc4[nH]ccc34)cn2)C1 [Baricitinib] + CC[C@H](NC(=O)[C@H](C)NC)C(=O)N1C[C@@H](O)C[C@H]1Cc1c(-c2[nH]c3cc(F)ccc3c2C[C@@H]2C[C@H](O)CN2C(=O)[C@H](CC)NC(=O)[C@H](C)NC)[nH]c2cc(F)ccc12 [Birinapant]
Excess HSA synergy score [1]: 48.3

Cn1cnc(N)c2ncnc1-2 [3-Methyladenine] + CC[C@H](NC(=O)[C@H](C)NC)C(=O)N1C[C@@H](O)C[C@H]1Cc1c(-c2[nH]c3cc(F)ccc3c2C[C@@H]2C[C@H](O)CN2C(=O)[C@H](CC)NC(=O)[C@H](C)NC)[nH]c2cc(F)ccc12 [Birinapant]
Excess HSA synergy score [1]: 238

Cc1ccc(-c2ncn(-c3ccc(Nc4nccc(-c5cccc(N6CCOCC6)c5)n4)cc3)n2)cn1 + CC[C@H](NC(=O)[C@H](C)NC)C(=O)N1C[C@@H](O)C[C@H]1Cc1c(-c2[nH]c3cc(F)ccc3c2C[C@@H]2C[C@H](O)CN2C(=O)[C@H](CC)NC(=O)[C@H](C)NC)[nH]c2cc(F)ccc12 [Birinapant]
Excess HSA synergy score [1]: 108
Excess HSA synergy score [2]: -998

Source: the supplement of paper PMC7765376
